Calls of active or inactive are those of the source. How the source made its calls: active means hit-call score of the fitted dose curve at least 0.9, where 1 is the maximum; inactive means score below 0.9.

Read-out in the assay: matrix metalloproteinase-3 (MMP3), MMP3 (gene 4314)
The experiment in a line: LTEA_HepaRG_MMP3: Life Technologies and Expression Analysis (LTEA) Assay for matrix metalloproteinase-3 (MMP3) using HepaRG (AID 2283519). The note with it: mRNA level, 48 h; actives raise or lower the signal. As to the method:
LTEA_HepaRG is a cell based, multiplexed-readout assay that uses HepaRG, a human liver cell line, with measurements taken at 48 hours after chemical dosing on a 96-well plate.LTEA_HepaRG_MMP3 is one of 102 assay component(s) measured in the LTEA HepaRG cell culture assay. It is a marker of Fibrosis.Data from the assay component LTEA_HepaRG_MMP3 was analyzed into 1 endpoint. This assay endpoint, LTEA_HepaRG_MMP3, was analyzed with bidirectional fitting relative to DMSO as the negative control and baseline of activity. Using a type of inducible reporter, measures of mRNA induction for gain or loss-of-signal activity can be used to understand regulation of transcription factor activity. To generalize the intended target to other relatable targets, this assay endpoint is annotated to the protease intended target family, where the subfamily is matrix metalloproteinase.
A total of 1060 chemcials from the ToxCast library were tested in eight-point concentration-response experiments. Cell culture and cytotoxicity assays were conducted at Thermo Fisher Scientific's Custom Services facility (Madison, WI). A single lot of human HepaRG cells (Thermo Fisher Scientific, Frederick, MD) was used for the cell culture experiments. 96-well format collagen type I coated plates of human HepaRG cells were prepared using established methods. Briefly, cryopreserved HepaRG cells were thawed, plated at a density of approximately 100,000 cells/well in HepaRG Thaw, Plate, and General Purpose media (HPRG770, Thermo Fisher Scientific), and incubated for 48 hours. 0.5% DMSO was selected as vehicle control to balance the requisite need of DMSO in HepaRG cultures to maintain differentiation (for example, baseline metabolism, proportions of hepatocytes vs. cholangiocytes), while enabling further hepatic receptor pathway activation (for example, PXR and CAR) in response to chemical exposure. 48 hours after plating, the culture medium was replaced with HepaRG Serum-Free Incudtion Media. Cells were exposed to each test chemical in duplicate and maintained in CO2 incubators for another 48 hours. Chemical plates were thawed to room temperature and 200x concentrations of treatment groups were prepared. 8-point conentration-reponse curves were made with the highest exposure at 100 uM, followed by half-log dilutions, all in 0.5% DMSO. Each test plate contained variouse controls, induction positive controls (1mM phenobarbital), cytotoxicity positive controls ([…] aflatoxin B1), vehicle controls (0.5% DMSO), and total lysis controls (0.5% DMSO). Cell morphology images were taken using an Essen IncuCyte FLR automated microscope, with six 96-well plates imaged in about 24 minutes. Images were captured and exported and JPEG files. Spent culture media was transfered to black-well plates for the LDH assay, and remaining media was sorted at -80 C for later use. Cells were treated with RLT buffer and frozen until shipped for gene expression analysis. Total RNA was isolated from the cell suspension in 75 uL of Buffer RLT (Qiagen, Germantown, MD 20874) by Quintiles/Expression Analysis (Durham, NC) using a custom isolation procedure. Total RNA from each plate well was transferred to a preamplification plate. Fluidigm's 96.96 Dynamic ArrayTM (Fluidigm, Amsterdam, the Netherlands) technology was used for gene expression analyses by quantitative reverse transcription polymerase chain reaction (qRT-PCR, performed by Quintiles/Expression Analysis, Durham, NC)89. Standard TaqManTM Assays (Applied Biosystems/ThermoFisher Scientific, Foster City, CA) were used to assess the expression of 93 genes selected based on their selectivity and sensitivity to important hepatic receptors known to be modulated by environmental chemicals; importance in human hepatocyte functionality; and hepatotoxicity. […]
Take `CC(C)(O)c1ccc(CNC(=O)c2cccnc2Oc2ccc3nonc3c2)cc1`: the call was inactive.

Consider `CCCCOC(=O)CC(CC(=O)OCCCC)(OC(C)=O)C(=O)OCCCC`, for which the result was inactive.

As for `CC(=O)N1CCN(c2ccc(OC[C@H]3CO[C@](Cn4ccnc4)(c4ccc(Cl)cc4Cl)O3)cc2)CC1`, the AC50 – broadly, the midpoint of the concentration-response curve, whichever way the signal moves – is 24 µM (active).

As for `NC(=O)c1nc(-c2cccc(-c3cc(F)ccc3OCC(F)(F)C(F)(F)F)c2)n[nH]1`, the AC50 was 5.48 µM (active).

As for `CN(C)c1ccc(C(=C2C=CC(=[N+](C)C)C=C2)c2ccc(N(C)C)cc2)cc1`, the AC50 is 9.34 µM (active).

Consider `CCCCCCCCN(C)CCCCCCCC`, for which the outcome was inactive.

As for `O=C(O)c1ccccc1-n1cc(C(=O)O)c(=O)c2cc(Nc3c(F)cc(F)cc3Cl)c(Cl)cc21`, the outcome was inactive.

As to `CCCOC(=O)c1cc(O)c(O)c(O)c1`, the call was inactive.

As for `Cc1cn([C@H]2C[C@H](N=[N+]=[N-])[C@@H](CO)O2)c(=O)[nH]c1=O`, the call was inactive.

Take `C[C@]12CC[C@@H]3c4ccc(O)cc4CC[C@H]3[C@@H]1CCC2=O`: the molecule was classed as inactive.

As for `Oc1ccc2ccccc2c1`, the result was inactive.

Regarding `Clc1ccccc1C(c1ccccc1)(c1ccccc1)n1ccnc1`, the outcome was inactive.

With `CC(C)(C)c1cc(/C=C2\SC(N)=NC2=O)cc(C(C)(C)C)c1O`, the AC50 is 3.52 µM (active).

On to `O=C1O[C@H]([C@@H](O)CO)C(O)=C1O`, for which the molecule was called inactive.

On to `O=CCCCC=O`, for which the outcome was inactive.

With `c1ccc(C[n+]2cccc3ccccc32)cc1`, the molecule was classed as inactive.

Turning to `c1ccc2n[nH]nc2c1`, the molecule was called inactive.

Regarding `O=c1[nH]sc2ccccc12`, the result was inactive.

As to `O=C(OCCCCCCOC(=O)c1ccccc1)c1ccccc1`, the molecule was classed as inactive.

Take `CCCCOC(=O)c1ccc(O)cc1`: the outcome was inactive.

For `O=C(O)c1ccccc1C(=O)OCc1ccccc1`, the molecule was classed as inactive.

As for `O=C1CCC(C2CCCCC2)CC1`, the outcome was inactive.

For `OC12N=C(c3ccccc3)SC1Cc1cc(Cl)ccc12` (stereo not given), the outcome was inactive.

With `CN1C(=O)N(c2ccccc2Br)Cc2cnc(Nc3ccc4c(c3)OCC(CO)O4)nc21` (stereo not given), the call was inactive.

Consider `O=C(O)Cc1cc(I)c(Oc2ccc(O)c(I)c2)c(I)c1`, for which the outcome was inactive.

On to `CC1(C)NC(=O)N(c2ccc([N+](=O)[O-])c(C(F)(F)F)c2)C1=O`, for which the call was inactive.

On to `O=C(O)Cn1c(=O)n(Cc2ccc(Br)cc2F)c(=O)c2ccc(Cl)cc21`, for which the molecule was called inactive.

`COc1ccc2cc(S(=O)(=O)N[C@H](CC(=O)N[C@H](Cc3ccc(CN4[C@H](C)CCC[C@@H]4C)cc3)C(=O)N(C)C(C)C)c3ccc4c(c3)OCO4)ccc2c1`: the outcome was inactive.

Take `COCC(C)OCC(C)OCC(C)O` (stereo not given): the result was inactive.

In the case of `Cc1ccc2oc(CN(Cc3ccccc3)C(=O)Nc3c(F)cc(F)cc3F)c(-c3ccc(Cl)cc3)c2c1`, the outcome was inactive.

For the molecule `Cc1c2ccccc2c(C)c2c1ccc1ccccc12`, the AC50 is 11.8 µM (active).

In the case of `CCN(Cc1cccnc1)C(=O)c1cccc(Cl)c1[C@]1(C)C(=O)N(Cc2ccc(OC)cc2OC)c2ccc(Cl)cc21`, the molecule was classed as inactive.

Consider `CC[C@H](NC(=O)c1cc(F)ccc1NS(=O)(=O)c1cccc2cccnc12)c1ccccc1`, for which the molecule was called inactive.

For the molecule `CCCCCCCCCCCCO`, the outcome was inactive.

`CCCCCCCCOc1ccc(C(=O)c2ccccc2)c(O)c1`: the call was inactive.

For the molecule `CCCC(=O)OCCC(C)C`, the result was inactive.

On to `CCCCCCCCCCCC[N+](C)(C)C`, for which the concentration at half-maximal activity (AC50) was 76.4 µM (active).

Regarding `O=C1c2ccccc2C(=O)N1CCc1noc(-c2ccc(CN3CCCCCC3)s2)n1`, the molecule was classed as inactive.

Turning to `COc1cc(C(=O)NC2CCN(C)CC2)ccc1Nc1ncc2c(n1)N(C1CCCC1)CC(F)(F)C(=O)N2C`, the concentration at half-maximal activity (AC50) is 4.65 µM (active).

Turning to `CC1=CC(=O)/C(=C(/C)O)C(=O)O1`, the call was inactive.

The values are drawn from PubChem BioAssay (EPA / NIEHS).
